Compound activity from PubChem BioAssay.
HTT-AS act – HTT-AS promoter activation; HEK293 HTT-AS promoter firefly luciferase reporter, 24 h; response scale: percent change from vehicle, -100% = no light; Potency, µM (top dose mostly 57.5 µM), inactives show at the top dose activity change, positive = activation, usual class: activators; 48,000 tested, 0.24% active; AID 1508624; also: nearly all actives have a fitted effect of over 55% in size
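HEK293 luciferase promoter-reporter cells (2,500/well) plated 24 h, then compounds added at up to 57.5 uM final for 24 h at 37 °C. Firefly luminescence by Dual-Glo, normalized to vehicle (0%) and zero RLU (-100%).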
HTT prom inh – inhibitors of huntingtin promoter activity; AID 1508623; Potency, µM (doses to about 57.5 µM), for inactives: top-dose activity change, negative = inhibition, actives largely listed as inhibitors; 48,000 tested, 0.93% active; HEK293 HTT promoter firefly luciferase reporter, 24 h; also: nearly all actives have a fitted effect of over 50% in size
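Luminescence was read after Dual-Glo reagent and a 10 min room-temperature incubation. Values were normalized to vehicle (0% activity) and zero RLU (-100% activity). Reporter HEK293 cells had been exposed to compounds (up to 57.5 uM final) for 24 h.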
FH mod – Identification of activators of human fumarate hydratase by quantitative high-throughput screening | Fumarate hydratase, mitochondrial (Homo sapiens), P07954 | FH coupled MDH/diaphorase resazurin fluorescence, 15 min | Potency, µM (highest dose often 79.9 µM), inactives show top-dose activity change, negative = inhibition, usual class: inhibitors | 54,000 tested, 0.22% active | AID 1347055, 2019; also: % is scaled to controls: 0 for no effect and ±100 for the full control effect; the screen sought activators but most active calls are inhibition curves; nearly all actives have a fitted effect of over 45% in size
Target sequence (P07954 whole entry, looked up): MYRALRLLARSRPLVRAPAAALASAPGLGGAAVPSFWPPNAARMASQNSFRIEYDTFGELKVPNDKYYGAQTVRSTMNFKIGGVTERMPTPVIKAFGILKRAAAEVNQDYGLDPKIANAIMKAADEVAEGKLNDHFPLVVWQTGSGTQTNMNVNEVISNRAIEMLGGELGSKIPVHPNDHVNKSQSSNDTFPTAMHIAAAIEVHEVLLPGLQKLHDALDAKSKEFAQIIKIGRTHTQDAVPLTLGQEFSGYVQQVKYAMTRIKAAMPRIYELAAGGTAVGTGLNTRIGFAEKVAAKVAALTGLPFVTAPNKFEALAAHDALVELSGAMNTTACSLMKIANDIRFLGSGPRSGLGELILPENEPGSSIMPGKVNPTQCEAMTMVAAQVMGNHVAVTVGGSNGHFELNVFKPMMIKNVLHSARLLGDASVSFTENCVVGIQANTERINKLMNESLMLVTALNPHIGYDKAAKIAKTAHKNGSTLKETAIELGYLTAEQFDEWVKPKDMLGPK
* = called active by the depositor; ? = inconclusive; nt = no result given; [ ] = remark or other dose. Rows were chosen to be rich in hits. Some 1.3% of all compounds tested hit in one or more screens of this group. Calls follow the shape of the dose curve; as a rule, active = well fitted curve in the direction sought with a large enough effect; inconclusive = small, poorly fitted or top-dose-only effect, or another doubt; inactive = no such curve, though single readings can be large; an effect the other way counts as inactive or inconclusive. Potency is read from the fitted curve at half-maximal effect.

SMILES	HTT-AS act	HTT prom inh	FH mod
Cc1ccc(S(=O)(=O)N2CCCc3cc(NS(=O)(=O)c4ccc(F)c(C)c4)ccc32)cc1	-45.2%	25.1µM*	?
Cc1cccc(-n2c(-c3ccco3)nc3c(cnn3-c3ccc(F)cc3)c2=O)c1	-39.1%	17.8µM*	-16.9%
N#C/C(=C\c1ccc(O)c(O)c1)C(=O)Nc1ccccc1	nt	nt	14.1µM*
CCc1nn2c(=O)cc(COC(=O)C(c3ccccc3)c3ccccc3)nc2s1	-12.6%	-27.3%	-17.0%
O=C(O)[C@H]1CCCC[C@H]1C(=O)N1CCc2ccccc2[C@H]1CN1C(=O)c2ccccc2C1=O	nt	nt	20.2%
CCS(=O)(=O)c1ncc(Cl)c(C(=O)N(Cc2ccccc2)Cc2ccco2)n1	-93.5%	35.5µM*	4.3%
C[C@@H]1O[C@@H](O[C@H]2[C@H](O[C@H]3[C@H](O[C@H]4CC[C@@]5(C)C(CC[C@]6(C)C5CC=C5[C@@H]7CC(C)(C)CC(=O)[C@]7(C)CC[C@]56C)[C@@]4(C)CO)O[C@H](C(=O)O)[C@@H](O)[C@@H]3O)O[C@H](CO)[C@H](O)[C@@H]2O)[C@H](O)[C@H](O)[C@H]1O (stereo partly specified)	nt	nt	3.5%[20.6 µM]
CCOC(=O)N1CCc2c(sc(NCc3cccs3)c2C(=O)Nc2cc(OC)ccc2OC)C1	-16.2%	-9.4%	-16.8%
CC(=O)O[C@@H]1[C@H](O[C@@H]2OC[C@](O)(CO)[C@H]2O)[C@@H](O[C@@H]2O[C@@H](C)[C@H](O)[C@@H](O[C@@H]3O[C@H](CO)[C@@H](O)[C@H](O)[C@H]3O)[C@H]2O)[C@H](OC(=O)[C@]23CCC(C)(C)C[C@H]2C2=CCC4[C@@]5(C)C[C@H](O)[C@H](O[C@@H]6O[C@H](C(=O)O)[C@@H](O)[C@H](O)[C@H]6O)[C@@](C)(C(=O)O)C5CC[C@@]4(C)[C@]2(C)CC3)O[C@@H]1C (stereo partly specified)	nt	nt	-6.4%[13.5 µM]
O=C(O)c1ccc(O)c2ncc(N3CCCN(CCc4cccc5ccccc45)CC3)cc12	nt	nt	7.4%
Cc1ccc(NC(=O)c2cc(-c3cccs3)on2)cc1C	8.91µM*	63.3%	8.9%
COc1ccc(-c2nc(CSCC(=O)N3CCN(c4ccc(OC)cc4)CC3)c(C)o2)cc1	-21.7%	?	-11.2%
O=C(O)CCc1cc2ccoc2cc1O[C@@H]1O[C@H](CO[C@@H]2OC[C@](O)(CO)[C@H]2O)[C@@H](O)[C@H](O)[C@H]1O	nt	nt	3.7%[53.3 µM]
Cc1cc(C)cc(NC(=O)Cc2ccc(OC(C)(C)C(=O)O)cc2)c1	nt	nt	-6.0%
COc1ccccc1Nc1ncc2c(n1)CCN(Cc1cc(F)cc(F)c1)C2	-15.0%	?	-14.6%
O=C(O)c1cccnc1Nc1cccc(C(F)(F)F)c1	-15.0%	-4.5%	-16.4%[53.3 µM]
CC(=O)OC1C(=O)C2(C)C(O)CC3OCC3(OC(C)=O)C2C(OC(=O)c2ccccc2)C2(O)CC(OC(=O)C(O)C(NC(=O)c3ccccc3)c3ccccc3)C(C)=C1C2(C)C (stereo unspecified)	nt	nt	-12.3%
COc1ccc2sc(N(Cc3cccnc3)C(=O)c3cccs3)nc2c1	-32.5%	14.1µM*	-2.9%
COc1ccc(C(=O)Nc2cc(-c3nc4ccccc4s3)ccc2OC)cc1	-3.2%	7.3%	-21.7%
COc1ccc(S(=O)(=O)N(C(=O)c2ccncc2)c2ccc3oc(C)c(C(C)=O)c3c2)cc1	-50.8%	14.1µM*	-9.5%
Cc1ccc(-c2cc(NC(=O)c3ccccc3Cl)on2)cc1	4.47µM*	30.3%	0.4%
Cc1ccc(N2C(=O)CSC23C(=O)N(Cc2ccccc2F)c2ccccc23)cc1F (stereo unspecified)	-33.2%	25.1µM*	-20.8%
COc1ccc(-c2nc(CSCC(=O)N3CCN(c4cccc(C)c4C)CC3)c(C)o2)cc1OC	-60.8%	12.6µM*	?
CCc1ccc(NC(=O)c2cc(-c3cccs3)on2)cc1	?	55.2%	-11.2%
CCOC(=O)c1ccc(N2C(=O)c3n[nH]c(-c4cccs4)c3C2c2ccc(OCC)cc2)cc1 (stereo unspecified)	-42.2%	?	?
SMILES	HTT-AS act	HTT prom inh	FH mod
CCOC(=O)N1CCc2c(sc(NCc3ccc(OCC)cc3)c2C(=O)Nc2ccc(OC)cc2OC)C1	-82.0%	10µM*	-17.9%
CC(C)NC(=O)c1ccc(C#Cc2ccncc2)cn1	nt	nt	3.6%
NC(=O)c1cc(S(=O)(=O)N2CCN(c3ccc(F)cc3)CC2)cs1	-10.0%	?	5.1%
COc1ccc(S(=O)(=O)N2CCC[C@H]2C(=O)Nc2cc(C)cc(C)c2)cc1	nt	nt	0.5%
CCc1ccc(CNC(=O)C2CCCN(c3nn4cc(-c5ccc(F)cc5)nc4s3)C2)cc1 (stereo unspecified)	-72.5%	3.98µM*	-1.9%
CN1C(=O)c2ccccc2Sc2ccc(NC(=O)N3CCN(c4ccccc4F)CC3)cc21	-16.2%	-16.6%	-27.9%
CCOc1ccccc1Nc1sc(C(=O)c2ccccc2)c(N)c1C(=O)Nc1ccc(F)cc1	-8.5%	?	3.8%
COC(=O)C1=CO[C@@H](O[C@@H]2O[C@H](COC(=O)/C=C/c3cc(OC)c(O)c(OC)c3)[C@@H](O)[C@H](O)[C@H]2O)[C@@H]2C(CO)=CC[C@H]12	nt	nt	1.9%[20.6 µM]
COCCn1c2c([n+](Cc3cnccn3)c1C)C(=O)c1ccccc1C2=O	-94.5%	?	21.7µM*
CN(C)CCN(Cc1ccc(-c2ccc(CNCCc3ccccc3)cc2)cc1)C(=O)CCC1CCCC1	nt	nt	-6.3%
CC(C)Nc1nc(Nc2ccccc2)nc(-c2ccccc2)n1	nt	nt	-0.4%
COc1ccc(CCNC(=O)c2c[nH]n3c(=O)c(Cc4ccccc4Cl)c(C)nc23)cc1OC	-33.8%	?	17.8µM*
CCOC(=O)C1CCCN(C(=O)c2cc3c(=O)[nH]c4ccc(C)cc4c3s2)C1 (stereo unspecified)	-17.4%	-29.9%	?
Cc1cc(CS(=O)(=O)c2ccccc2)cc(OCc2ccc(CN3CCC[C@@H]3CO)cc2)c1	nt	nt	-4.7%
C[C@@H]1O[C@@H](O[C@H]2[C@H](OC(=O)[C@]34CCC(C)(C)C[C@H]3C3=CCC5[C@@]6(C)C[C@H](O)[C@H](O[C@@H]7O[C@H](CO)[C@@H](O[C@H]8OC[C@](O)(CO)[C@H]8O)[C@H](O)[C@H]7O)[C@@](C)(CO)C6[C@H](O)C[C@@]5(C)[C@]3(C)C[C@H]4O)OC[C@H](O)[C@@H]2O)[C@H](O)[C@H](O)[C@H]1O[C@@H]1OC[C@@H](O)[C@H](O[C@@H]2OC[C@](O)(CO)[C@H]2O)[C@H]1O (stereo partly specified)	nt	nt	9.1%[13.5 µM]
O=C1Nc2ccc(I)cc2C1=Cc1cc(Br)c(O)c(Br)c1	1.0%	-3.2%	?
CCOC(=O)c1c(C)oc2ccc(N(C(=O)c3ccncc3)S(=O)(=O)c3ccc(F)cc3)cc12	-34.3%	?	-21.1%
COc1ccccc1N1CCN(C(CNC(=O)C(=O)NCc2ccc(F)cc2)c2cccnc2)CC1 (stereo unspecified)	-78.4%	?	-0.1%
CC1=C(/C=C/C(C)=C\C=C\C(C)=C/C(=O)O)C(C)(C)CCC1	nt	nt	0.3%
Cc1cccc(N2CCN(C(=O)c3cc4c(=O)[nH]c5ccc(C)cc5c4s3)CC2C)c1 (stereo unspecified)	-68.2%	12.6µM*	?
COc1ccccc1C(=O)Nc1nnc(SCc2cc(=O)n3ccc(C)cc3n2)s1	19.6%	26.1%	1.12µM*
COc1ccc(OCC(=O)Nc2cc(-c3nc4ccccc4o3)ccc2Cl)cc1	10µM*	49.0%	-2.0%
C=C1C(OC(C)=O)CCC2(C)CCC(C(C)(C)O)CC12 (stereo unspecified)	nt	nt	-1.3%
CCOc1ccc(S(=O)(=O)N(C(=O)c2ccncc2)c2ccc3oc(C)c(C(=O)OC)c3c2)cc1	-71.7%	2µM*	?
NC(=O)c1ccc(F)c2c1C[C@@H](N(C1CCC1)C1CCC1)CO2	nt	nt	2.1%
COc1cc(CNC(=O)c2ccc3nc(Cc4ccccc4)oc3c2)cc(OC)c1OC	-44.9%	14.1µM*	?
